Screening data from PubChem.
ALOX12 inh: inhibitors of human 12S-lipoxygenase ALOX12. Potency, µM (top dose mostly 108 µM), for the others: top-dose activity change, negative = inhibition, hits mostly inhibitors. 580,000 tested, 1.1% active. AID 1671190. P18054. purified 12hLO, xylenol orange hydroperoxide absorbance; also: % is scaled to controls: 0 for no effect and ±100 for the full control effect
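Hydroperoxide product was detected by ferrous iron/xylenol orange as the 573 to 405 nm absorbance ratio. Arachidonic acid at 40 uM (final) was turned over for 30 min at room temperature by 150 nM human 12hLO, pH 7.0 Hepes buffer, after 15 min compound preincubation.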
BAZ2B block: inhibitors of human BAZ2B bromodomain | Q9UIF8 | AlphaScreen BAZ2B-H3K14Ac peptide displacement | Potency, µM (top dose mostly 114 µM), for inactives: at the highest dose activity change, negative = inhibition, most hits filed as inhibitors | 360,000 tested, 4.4% active | AID 504333; also: % is scaled to controls: 0 for no effect and ±100 for the full control effect; nearly all actives have a fitted effect of over 60% in size
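AlphaScreen luminescence quantifies BAZ2B engagement of H3K14Ac peptide; the protein and biotinylated peptide are both at 50 nM final, buffer PBS pH 7.4 with 0.01% Tween-20, all steps at room temperature.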
JMJD2A Tudor: inhibitors of human JMJD2A Tudor domain | AlphaScreen JMJD2A-Tudor / H3K4me3 peptide binding | Potency, µM (titrated, usually from 114 µM), without a hit: at the highest dose activity change, negative = inhibition, most hits filed as inhibitors | 390,000 tested, 4.4% active | O75164 | AID 504339; also: % is scaled to controls: 0 for no effect and ±100 for the full control effect; nearly all actives have a fitted effect of over 50% in size
G9a inh: blocks human histone lysine methyltransferase G9a. G9a H3K9 monomethylation, AlphaScreen, 2 h. Potency, µM (highest dose often 102 µM), without a hit: at the highest dose activity, negative = inhibition, usual class: inhibitors. 350,000 tested, 8.8% active; also: % is scaled to controls: 0 for no effect and ±100 for the full control effect; nearly all actives have a fitted effect of over 75% in size
Target sequence (Q96KQ7 913-1193 limits assumed): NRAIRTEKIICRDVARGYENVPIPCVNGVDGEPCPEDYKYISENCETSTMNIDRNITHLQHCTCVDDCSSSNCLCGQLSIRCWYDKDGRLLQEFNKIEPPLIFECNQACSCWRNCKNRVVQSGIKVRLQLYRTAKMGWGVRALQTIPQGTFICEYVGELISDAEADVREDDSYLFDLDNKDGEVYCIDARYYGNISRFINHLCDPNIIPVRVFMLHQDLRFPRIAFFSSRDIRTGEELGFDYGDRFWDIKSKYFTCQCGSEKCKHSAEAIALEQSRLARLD
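Signal arises when biotinylated H3K9 peptide, once monomethylated, bridges streptavidin donor and antibody-captured acceptor beads. Enzyme at 20 nM was preincubated 15 min with test compounds; peptide 500 nM and SAM 20 uM then reacted for 2 h.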
Sfp PPTase inh: Sfp phosphopantetheinyl transferase inhibition | AID 1490 | 310,000 tested, 3.5% active | Q9F4F7 | Potency, µM, inactives show largest response in the series, negative = inhibition, actives largely listed as inhibitors | Biochemical Sfp PPTase activity, qHTS;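 also: the enzyme is Sfp with the accession as filed and its product quenches rhodamine fluorescence; 0% = enzyme reaction without inhibitor and -100% = no enzyme wells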
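Buffer: 50 mM Hepes-Na pH 7.6, 10 mM MgCl2, 0.01% Nonidet P-40, 0.01% BSA. Enzyme 15 nM, pre-exposed to compound 15 min; substrates then added and fluorescence change tracked over 30 min.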
HP1b binding inh: HP1-beta chromodomain-methylated histone interaction inhibition; AlphaScreen HP1-beta / biotin-H3K9me3 peptide binding; Potency, µM (highest dose often 114 µM), inactives show top-dose activity change, negative = inhibition, usual class: inhibitors; 390,000 tested, 0.56% active; also: nearly all actives have a fitted effect of over 70% in size
Target sequence (P83916 whole entry, looked up): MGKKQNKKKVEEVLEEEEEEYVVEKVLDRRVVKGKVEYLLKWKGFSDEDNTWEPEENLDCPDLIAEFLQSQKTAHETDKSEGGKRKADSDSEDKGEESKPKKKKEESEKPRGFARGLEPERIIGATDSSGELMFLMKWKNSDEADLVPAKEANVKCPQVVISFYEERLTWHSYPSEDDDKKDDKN
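HP1-beta protein (50 nM final) preincubated 30 min at room temperature with biotinylated H3(1-18)K9me3 peptide (50 nM) in PBS pH 7.4, 0.01% Tween-20, then compound added for 30 min. AlphaScreen streptavidin donor/nickel chelate acceptor beads (10 ug/mL final), 30 min dark, luminescence read.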
An asterisk follows results filed as active; ? = inconclusive; · = no result shown; [ ] = dose if it differs, or a comment. In the library only some 8.7% were active in any assay of this set; here they are far more common. Calls follow the shape of the dose curve; as a rule, active = well fitted curve in the direction sought with a large enough effect; inconclusive = small, poorly fitted or top-dose-only effect, or another doubt; inactive = no such curve, though single readings can be large; an effect the other way counts as inactive or inconclusive. Potency is read from the fitted curve at half-maximal effect.

SMILES	ALOX12 inh	BAZ2B block	JMJD2A Tudor	G9a inh	Sfp PPTase inh	HP1b binding inh
COc1cccc(CN(C)CC(=O)Nc2sc3c(c2C#N)CCC3)c1OC	-2%	79µM*	-8%	-33%	-28%	40%
CSc1nsc(SCC(=O)Nc2ccc(NC(C)=O)cc2)n1	-8%	-13%	3%	17%	-5%	13%
CCc1noc(-c2cn(C3CCN(C(=O)c4ccc(C)c(F)c4)CC3)nn2)n1	8%	·	·	·	·	·
C=C(C)C(=O)Nc1cccc(C2=NOC3(C2)C[C@@H](C(N)=O)N(C(=O)c2ccc(OC)cc2)C3)c1 (stereo partly specified)	·	1.8µM*	2.8µM*	?	13%	3.2µM*
Cn1c(CN2CCCC2)nc2cc(NS(=O)(=O)c3ccccc3)ccc21	21%	-2%	-22%	-15%[59 µM]	14%	24%
O=C1CCC2(CCN1Cc1ccccc1)CCN(S(=O)(=O)c1cccs1)CC2	-11%	·	·	·	·	·
O=C1c2ccccc2NC(c2csc(-c3cccc(Br)c3)n2)N1C1CC1 (stereo unspecified)	10%	·	·	·	·	·
O=C(CN1CCC2(CC1)NC(=O)CC2C(=O)O)NCc1ccccn1 (stereo unspecified)	85%	·	·	·	·	·
Cc1[nH]c(=O)[nH]c(=O)c1Sc1ccccc1[N+](=O)[O-]	-1%	-6%	-12%	56µM*	11%	32%
CNC(=O)c1csc(-c2cccs2)n1	7%	-14%	2%	2%	17%	53%
Clc1ccccc1CN1CCN(/N=C/C=C\c2ccco2)CC1	?	40µM*	?	35µM*	-49%	45µM*
Cc1noc(C)c1S(=O)(=O)N1CCCC(Cc2noc(-c3cccnc3)n2)C1 (stereo unspecified)	14%	·	·	·	·	·
CCC(C)NC(=O)c1csc2c1CCCCC2 (stereo unspecified)	-6%	12%	-9%	4%[12.7 µM]	3%	11%
COc1ccc(CN2CCC(Cc3ccccc3)CC2)c(C)c1C	?	?	28µM*	?	-9%	-15%
COc1ccc(C(=O)NCC2Cn3cccc3CN2Cc2cccnc2)cc1 (stereo unspecified)	224%	·	·	·	·	·
Cc1oc(-c2cccs2)nc1CS(=O)CC(=O)NCCc1ccccc1 (stereo unspecified)	-7%[57.4 µM]	-25%	-26%	50µM*	-9%	21%
CCCCCCCCCCCCCCCC[n+]1ccc(C(N)=O)cc1	45µM*	-28%	?	-13%[59 µM]	?	?
CC(NC(=O)CCc1nc2sc3c(c2c(=O)[nH]1)CCC3)c1cccc(C(F)(F)F)c1 (stereo unspecified)	-3%	·	·	·	·	·
O=C(NCCN1C(=O)S/C(=C\c2cccnc2)C1=O)C1=NN(c2ccccc2)C(=O)CC1	?	-11%	3.5µM*	-1%[59 µM]	-21%	-29%
C[C@@H]1CN(C(=O)c2ccc(Cn3cnnn3)cc2)CC[C@@]1(O)C1CCOCC1	88%	·	·	·	·	·
CCC1CCCCN1CCCNC(=O)c1c(O)nc2ccccn2c1=O (stereo unspecified)	-23%	-17%	-9%	79µM*	5%	23%
CCc1ccc(Nc2n[n+](-c3ccccc3)c(-c3ccc(SC)cc3)s2)cc1	?	?	?	45µM*	6%	27%
O=C1COc2ccc(C(=O)COC(=O)COc3ccccc3[N+](=O)[O-])cc2N1	-7%	-15%	-6%	?	-18%	5%
N#C/C(=C\C1=C(N2CCOCC2)C(=C\c2ccc(Cl)cc2)/CC1)C(=O)Nc1ccccc1F	?	25µM*	-31%	10µM*	-18%	?
COC(=O)c1ccc(COc2ccc(/C=N/Nc3nc(C)cc(=O)[nH]3)cc2)cc1	-8%	-7%	-23%	-1%[59 µM]	2%	70%
CC(=O)c1ccc(N=Nc2ccc(N(C)C)cc2)cc1	1%	1.1µM*	-31%	-51%	-3%	-19%
Cc1cccc2[nH]cc(C(=O)/C(C#N)=C\c3ccccc3F)c12	-42%	·	·	·	·	·
